What was measured:
Assay in all cases: DAPPL (digital affinity profiling via proximity ligation, sequencing); 10 mM Tris-HCl pH 7.5, 50 mM NaCl, 1 mM DTT, 4% glycerol, room temperature, 30 min; GST-TFs on glutathione beads, 16-mer random dsDNA library, 0.1% formaldehyde crosslink after washing; high values mean tight binding
Settings in all cases: protein: recombinant; tags: N-terminal GST; dsDNA, one strand shown
FLI1 = target: T1, FLI1 (Homo sapiens, UniProt Q01543 1-452)
T1 sequence: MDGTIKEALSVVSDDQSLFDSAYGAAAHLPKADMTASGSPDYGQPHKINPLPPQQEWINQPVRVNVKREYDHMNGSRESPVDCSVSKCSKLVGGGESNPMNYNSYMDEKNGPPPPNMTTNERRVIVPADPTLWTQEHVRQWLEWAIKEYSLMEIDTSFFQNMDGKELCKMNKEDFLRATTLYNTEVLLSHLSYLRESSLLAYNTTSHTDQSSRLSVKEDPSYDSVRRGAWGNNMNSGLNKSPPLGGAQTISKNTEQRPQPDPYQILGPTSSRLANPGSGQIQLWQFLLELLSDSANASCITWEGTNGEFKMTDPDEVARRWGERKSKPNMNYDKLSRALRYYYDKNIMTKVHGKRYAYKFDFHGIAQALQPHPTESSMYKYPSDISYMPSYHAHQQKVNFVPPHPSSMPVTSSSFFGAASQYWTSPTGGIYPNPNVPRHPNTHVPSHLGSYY
Outline: (§1)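 Pools were built from human transcription factors expressed in yeast as GST fusions, captured on glutathione beads and DNA-barcoded, along with a tag-only sample. Incubation with 200 nmole of a 16-mer random double-stranded DNA library lasted 30 min at room temperature in Tris/NaCl/DTT/glycerol buffer, and was followed by washing, 0.1% formaldehyde crosslinking, proximity ligation, PCR amplification and Illumina NextSeq500 sequencing. Binding signal is the quotient of each hexamer's read frequency for a factor and its frequency for the tag-only sample.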

ELK1 = target: T2, ELK1 (Homo sapiens, UniProt P19419 1-428)
T2 sequence: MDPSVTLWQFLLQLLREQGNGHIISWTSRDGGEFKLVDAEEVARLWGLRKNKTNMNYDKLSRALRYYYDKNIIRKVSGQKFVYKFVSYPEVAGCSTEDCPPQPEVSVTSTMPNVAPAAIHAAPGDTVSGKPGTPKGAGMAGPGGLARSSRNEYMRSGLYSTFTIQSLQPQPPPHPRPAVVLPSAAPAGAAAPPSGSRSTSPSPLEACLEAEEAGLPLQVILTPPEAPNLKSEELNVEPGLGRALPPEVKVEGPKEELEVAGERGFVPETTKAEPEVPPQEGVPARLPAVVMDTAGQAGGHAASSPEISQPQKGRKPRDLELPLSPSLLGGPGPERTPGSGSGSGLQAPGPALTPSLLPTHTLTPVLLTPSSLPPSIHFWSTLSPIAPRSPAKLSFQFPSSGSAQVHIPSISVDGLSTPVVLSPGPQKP
Outline: as §1

GABPA = target: T3, GABPA (Homo sapiens, UniProt Q06546 1-454)
T3 sequence: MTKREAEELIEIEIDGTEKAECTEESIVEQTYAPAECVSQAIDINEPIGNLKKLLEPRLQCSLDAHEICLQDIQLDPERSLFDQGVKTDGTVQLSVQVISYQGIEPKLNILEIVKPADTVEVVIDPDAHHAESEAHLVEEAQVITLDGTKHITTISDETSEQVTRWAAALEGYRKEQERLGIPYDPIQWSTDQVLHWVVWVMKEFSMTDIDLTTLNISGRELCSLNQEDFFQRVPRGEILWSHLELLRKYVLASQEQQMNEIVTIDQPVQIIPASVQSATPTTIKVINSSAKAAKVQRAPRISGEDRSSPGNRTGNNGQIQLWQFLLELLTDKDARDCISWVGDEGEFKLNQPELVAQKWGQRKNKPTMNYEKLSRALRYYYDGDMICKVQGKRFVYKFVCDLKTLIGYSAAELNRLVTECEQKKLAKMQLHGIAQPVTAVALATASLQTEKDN
Outline: as §1

ERG = target: T4, ERG (Homo sapiens, UniProt P11308 1-479)
T4 sequence: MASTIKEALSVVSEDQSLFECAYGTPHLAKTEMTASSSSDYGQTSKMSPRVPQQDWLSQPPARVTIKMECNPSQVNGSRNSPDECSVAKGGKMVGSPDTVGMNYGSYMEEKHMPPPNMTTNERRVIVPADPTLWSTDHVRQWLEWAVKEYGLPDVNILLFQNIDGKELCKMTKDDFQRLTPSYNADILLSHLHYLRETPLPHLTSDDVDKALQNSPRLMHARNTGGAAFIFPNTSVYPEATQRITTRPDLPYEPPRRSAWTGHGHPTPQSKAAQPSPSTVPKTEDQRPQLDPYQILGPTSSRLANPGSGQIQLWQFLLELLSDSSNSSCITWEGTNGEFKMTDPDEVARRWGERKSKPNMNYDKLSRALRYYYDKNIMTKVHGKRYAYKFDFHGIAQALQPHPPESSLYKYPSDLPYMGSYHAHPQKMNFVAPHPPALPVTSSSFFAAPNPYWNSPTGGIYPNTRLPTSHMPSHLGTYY
Outline: as §1

ELF1 = ELF1 (Homo sapiens, UniProt P32519 1-619)
Sequence of ELF1 (P32519 whole entry): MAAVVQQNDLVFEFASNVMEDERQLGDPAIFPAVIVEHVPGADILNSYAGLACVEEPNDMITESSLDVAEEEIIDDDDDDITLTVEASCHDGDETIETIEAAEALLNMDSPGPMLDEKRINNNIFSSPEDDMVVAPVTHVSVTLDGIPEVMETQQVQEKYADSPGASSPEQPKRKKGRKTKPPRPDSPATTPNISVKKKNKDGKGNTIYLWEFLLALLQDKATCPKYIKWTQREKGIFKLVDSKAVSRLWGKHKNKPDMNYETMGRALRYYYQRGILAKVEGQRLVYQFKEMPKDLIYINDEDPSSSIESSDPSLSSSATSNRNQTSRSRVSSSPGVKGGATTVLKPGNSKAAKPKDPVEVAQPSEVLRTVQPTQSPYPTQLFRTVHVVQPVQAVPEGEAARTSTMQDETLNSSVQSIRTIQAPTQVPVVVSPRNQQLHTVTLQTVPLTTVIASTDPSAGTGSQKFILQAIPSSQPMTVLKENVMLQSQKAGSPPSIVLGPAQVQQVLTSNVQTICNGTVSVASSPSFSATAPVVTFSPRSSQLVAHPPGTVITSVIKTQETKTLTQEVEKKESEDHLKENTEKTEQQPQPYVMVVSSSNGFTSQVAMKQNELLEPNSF
Outline: as §1

EHF = target: T5, EHF (Homo sapiens, UniProt Q9NZC4 1-300)
T5 sequence: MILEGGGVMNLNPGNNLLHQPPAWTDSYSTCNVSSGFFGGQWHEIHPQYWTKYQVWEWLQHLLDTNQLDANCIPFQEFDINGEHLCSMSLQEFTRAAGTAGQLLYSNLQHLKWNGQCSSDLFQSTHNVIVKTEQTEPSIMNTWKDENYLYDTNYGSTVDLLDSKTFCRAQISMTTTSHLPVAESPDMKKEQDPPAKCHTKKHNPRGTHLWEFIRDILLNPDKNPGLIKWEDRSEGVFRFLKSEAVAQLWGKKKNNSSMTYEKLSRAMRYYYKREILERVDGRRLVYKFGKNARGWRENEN
Outline: as §1

SPI1 = SPI1 (Homo sapiens, UniProt P17947 1-270)
Outline: as §1

SPIB = SPIB (Homo sapiens, UniProt Q01892 1-262)
Sequence of SPIB (Q01892 whole entry): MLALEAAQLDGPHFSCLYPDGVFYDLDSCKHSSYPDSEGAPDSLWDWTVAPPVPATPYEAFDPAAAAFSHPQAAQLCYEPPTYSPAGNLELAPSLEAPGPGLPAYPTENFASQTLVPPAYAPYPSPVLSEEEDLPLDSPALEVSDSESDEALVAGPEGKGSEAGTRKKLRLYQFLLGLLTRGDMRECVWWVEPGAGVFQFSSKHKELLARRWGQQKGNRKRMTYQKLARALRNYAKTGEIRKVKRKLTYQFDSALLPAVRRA
Outline: as §1

ELK3 = target: T6, ELK3 (Homo sapiens, UniProt P41970 1-407)
T6 sequence: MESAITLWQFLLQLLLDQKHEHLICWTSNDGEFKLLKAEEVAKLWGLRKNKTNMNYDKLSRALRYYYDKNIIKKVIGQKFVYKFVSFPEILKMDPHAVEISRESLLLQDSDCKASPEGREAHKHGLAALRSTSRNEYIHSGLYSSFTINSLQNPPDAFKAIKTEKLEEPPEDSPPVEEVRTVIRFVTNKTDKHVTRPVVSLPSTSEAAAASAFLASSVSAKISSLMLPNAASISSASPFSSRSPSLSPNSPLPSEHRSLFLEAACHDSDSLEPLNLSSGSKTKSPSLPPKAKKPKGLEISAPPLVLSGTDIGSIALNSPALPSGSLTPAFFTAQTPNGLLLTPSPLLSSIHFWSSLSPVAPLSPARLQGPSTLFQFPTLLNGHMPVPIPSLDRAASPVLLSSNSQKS
Outline: as §1

Sequence: GTTACT
- binding signal (FLI1): 1.25 fold enrichment (6-mer frequency, TF over GST control)
- binding signal (ELK1): 1.28 fold enrichment (6-mer frequency, TF over GST control)
- binding signal (GABPA): 1.13 fold enrichment (6-mer frequency, TF over GST control)
- binding signal (ERG): 1.33 fold enrichment (6-mer frequency, TF over GST control)
- binding signal (ELF1): 1.22 fold enrichment (6-mer frequency, TF over GST control)
- binding signal (EHF): 1.37 fold enrichment (6-mer frequency, TF over GST control)
- binding signal (SPI1): 1.3 fold enrichment (6-mer frequency, TF over GST control)
- binding signal (SPIB): 1.23 fold enrichment (6-mer frequency, TF over GST control)
- binding signal (ELK3): 1.31 fold enrichment (6-mer frequency, TF over GST control)
